Hits are enriched below; roughly 2.3% of the tested compounds scored in any of these assays.
pAkt inh: Akt phosphorylation inhibition. activity change, % for hits at 50 µM. hit rate 0.32% among 360,000. Neuro2A IGF-stimulated pAkt S473 HTRF, 20 min; active compounds read low. AID 651550; in the data active = activity change below about -80%; inconclusive = mostly about -51% to -80%; also: % is scaled to controls: 0 for no effect and ±100 for the full control effect
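Single-point screen (50 µM final compound) in Neuro2A cells stimulated 20 min with 6 nM IGF at 37 deg C. After lysis, Ser473-phosphorylated Akt read by HTRF (ex 330 nm, em 615/665 nm) as the 665/615 ratio.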
aSyn yeast inh: inhibitors of alpha-synuclein toxicity in yeast | hit rate 0.14% among 370,000 | Potency, µM (top dose mostly 46.1 µM), for the others: top-dose growth rescue (activation), usual class: activators | AID 652106 | Yeast expressing alpha-synuclein, growth rescue, BacTiter-Glo, 24 h; also: potency is read from the fitted curve at half-maximal effect; % of control where 0% means no effect; nearly all actives have a fitted effect of over 65% in size
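Screening used galactose-induced yeast with toxic alpha-synuclein levels, exposed to compound for 24 hr at 30 deg C. Cell growth, read with BacTiter-Glo luminescence, gave the measured signal.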
TDP43 rescue: inhibitors of TDP-43 toxicity in yeast. hit rate 1.8% among 410,000. Potency, µM (doses to about 46.1 µM), for inactives: at the highest dose growth rescue (activation), most hits filed as activators. TDP-43 expressing yeast growth rescue, BacTiter-Glo, 24 h. AID 652104; also: potency is read from the fitted curve at half-maximal effect; % of control where 0% means no effect; nearly all actives have a fitted effect of over 50% in size
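Cell-based yeast growth screen: TDP-43 expression induced in galactose, inoculum OD600=0.02 after raffinose pregrowth to mid-log. Read-out BacTiter-Glo luminescence at 24 hr, 30 deg C; inhibition of toxicity seen as signal increase.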
FUS yeast rescue: rescues growth of FUS-expressing yeast; S. cerevisiae FUS-expressing, growth rescue, OD600, 24 h; Potency, µM (top dose mostly 76.6 µM), hits mostly activators; hit rate 0.24% among 390,000;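 also: potency is read from the fitted curve at half-maximal effect; plate controls were DMSO vehicle for no effect and reference control for full effect; nearly all actives have a fitted effect of over 55% in size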
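Yeast FUS proteinopathy model; galactose-induced FUS (2%), starting OD 0.005. Cpds in dilution series, 24hr, 30C, 99% humidity. Abs 600 nm growth. Pos ctrl CP55940 (top 92uM final); neg ctrl DMSO.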
Abeta rescue: A-beta toxicity reversal in yeast; yeast expressing A-beta42, growth rescue, OD600, 48 h; response scale: 0% DMSO, 100% iron-clioquinol control; Potency, µM (titrated, usually from 46.1 µM), usual class: activators; hit rate 0.063% among 410,000; AID 1347071; also: potency is read from the fitted curve at half-maximal effect; nearly all actives have a fitted effect of over 55% in size
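Growth rescue measured by 600 nm absorbance after 48 h yeast culture at 30 C with compound. Values normalized between DMSO and an equimolar ferric chloride plus clioquinol control.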
An asterisk follows results filed as active; i = inactive; ? = inconclusive; . = not tested or not shown; [ ] = another dose, or the depositor's remark. Unless noted, calls follow the shape of the dose curve; as a rule, active = well fitted curve in the direction sought with a large enough effect; inconclusive = small, poorly fitted or top-dose-only effect, or another doubt; inactive = no such curve, though single readings can be large; an effect the other way counts as inactive or inconclusive.

SMILES	pAkt inh	aSyn yeast inh	TDP43 rescue	FUS yeast rescue	Abeta rescue
CCOc1ccc(-c2csc(-c3c(N)c(C(=O)c4ccc5c(c4)OCO5)n4ccccc34)n2)cc1	.	.	-12%	i	i
O=C(CN1CCCCCC1)N1c2ccccc2Sc2ccccc21	i	3%	-14%	i	i
COc1ccccc1N1CCN(S(=O)(=O)c2c(C)sc3ncn(CC(=O)N(C)c4ccc(Cl)cc4)c(=O)c23)CC1	.	.	7%	i	i
CC(=O)c1cccc(NC(=O)c2sc(Cl)nc2C)c1	i	5%	?	i	i
Cc1ccsc1/C=N/NC(=O)CSCc1ccc(Cl)cc1	i	?	14µM*	i	i
CC(NC(=S)NCc1ccc(F)cc1)C12CC3CC(CC(C3)C1)C2 (centres undefined)	i	3%	-6%	i	5.6µM*
COc1ccc(CCNC(=O)CCCCn2c(=O)c3ccccc3n(Cc3ccccc3Cl)c2=O)cc1OC	.	.	4%	i	i
Cc1ccc(CN(C(=O)COc2ccccc2[N+](=O)[O-])c2ccccn2)o1	.	.	23%	i	i
Cc1cc2cc(C)c3nnc(SCc4ccccn4)n3c2cc1C	i	4%	0%	i	i
O=C(Nc1nc(-c2ccc3c(c2)OCO3)cs1)C1COc2ccccc2O1 (centres undefined)	i	-1%	11µM*	i	i
Cc1cc(C)cc(NC(=O)C2CCN(S(=O)(=O)c3c(C)noc3/C=C/c3ccco3)CC2)c1	.	.	1%	i	i
CCCNC(=O)c1cnn2c(C(F)F)cc(-c3ccccc3)nc12	.	.	13µM*	i	i
CCCCSc1nsc(NC(C)=O)n1	.	.	13µM*	i	i
Cc1ccc(N2CC(NC(=O)Cc3cccs3)CC2=O)cc1C (centres undefined)	.	.	19%	i	i
CCOc1ccccc1NC(=O)CSc1nccn1-c1ccc(Cl)cc1	.	.	?	i	i
Cc1ccc(Nc2cc(C)c(O)c(C)c2)cc1	i	4%	13µM*	i	i
COc1ccc(Br)cc1Cn1nnc(C(=O)Nc2cccc(SC)c2)c1N	.	.	17%	i	i
COc1cccc(CNC(=O)CN2N=C(c3ccc(C)cc3)CCC2=O)c1	.	.	14%	i	i
O=S(=O)(c1ccc2[nH]c3c(c2c1)CCCC3)N1CCCCC1	.	0%	-10%	i	i
COc1ccc([N+](=O)[O-])cc1NC(=O)CCS(=O)(=O)c1ccc(Br)cc1	i	-2%	-15%	i	i
COC(=O)c1ccc(N/C(=N/S(=O)(=O)c2ccccc2)c2ccccc2)cc1	i	2%	15%	.	i
COc1ccc(/C=N/Nc2cc(C)nc(-n3nc(C)cc3C)n2)cc1	i	?	20µM*	i	i
O=[N+]([O-])c1ccc(/C=N/Nc2nc(-c3ccccc3)c3cc(Br)ccc3n2)o1	i	-7%	11µM*	i	i
Cc1onc(-c2ccccc2Cl)c1C(=O)NCC1CCCO1 (centres undefined)	i	-5%	-13%	i	i
CN(C)c1ccc(CC2C(=O)Nc3ccccc32)cc1 (centres undefined)	i	6%	11%	i	i
SMILES	pAkt inh	aSyn yeast inh	TDP43 rescue	FUS yeast rescue	Abeta rescue
Cc1cccc(NC(=O)CN2C(=O)N/C(=C/c3cc(C)n(C(C)C)c3C)C2=O)c1	i	21%	-9%	20µM*	i
CCCCS(=O)(=O)NC1=NCN(CCOC(=O)c2ccccc2)CN1	-103%*	1%	4%	i	i
CCOc1cc2c(cc1O)CCC1C2CCC2(C)C(O)CCC12 (centres undefined)	i	1%	16µM*	.	i
O=C(c1cc([N+](=O)[O-])ccc1Cl)N1CCN(c2ccccn2)CC1	i	1%	-5%	i	i
O=C(Nc1ccc(Br)cc1F)N1CCC2(CC1)Oc1ccccc1C(=O)N2Cc1ccccc1F	.	.	-24%	i	i
CCOC(=O)c1cccc(NS(=O)(=O)c2cc(-c3cnc(C4CC4)o3)ccc2C)c1	.	.	20µM*	i	i
CC[N+](CC)(CC)c1ccc(/C=C/c2ccc3ccccc3n2)cc1	.	-67%	.	.	.
Cc1c(C(=O)Nc2ccc(N3CCOCC3)cc2)oc2ccccc12	i	-7%	7.9µM*	i	i
O=C1CC(N2CCC(O)(c3ccc(Br)cc3)CC2)C(=O)N1c1ccc(Cl)cc1 (centres undefined)	i	14%	-41%	.	i
O=C(/C=C/c1cccc([N+](=O)[O-])c1)NCc1ccccc1	i	-6%	-7%	i	i
CCCS(=O)(=O)N1CCN(C(=O)c2ccc(-c3ccccc3)cc2)CC1	i	?	18µM*	i	i
COc1ccccc1N1CCN(C(=O)c2cccc(Oc3ccccc3)c2)CC1	i	5%	35µM*	i	i
C=CCNC(=S)NN=C1CCCCCCC1	i	-8%	-3%	i	8.9µM*
COc1ccc(Nc2nc(N)nc(CSC(=S)N3CCN(c4ccccc4)CC3)n2)cc1	i	11%	18µM*	?	i
CCOC(=O)Cc1nnc(Nc2cccc(C)c2)c2ccccc12	-109%*	-9%	15%	i	i
Oc1ccccc1/C=N/Nc1cccc2cccnc12	i	-17%	18µM*	i	i
CC(=O)c1cc2c(cc1N/C(=N/S(=O)(=O)c1ccc(F)cc1)c1ccccc1)OCO2	.	.	-10%	i	i
CCOC(=O)c1c(NC(=O)CSc2nnc(C)s2)sc2c1CCN(C)C2	i	-5%	-2%	25µM*	i
C=CCN(CC=C)Cc1ccc(C(=O)OC)o1	-110%*	-6%	9%	i	i[9.22 µM]
c1ccc(OCCNc2ccn3nc(-c4cccs4)cc3n2)cc1	i	-1%	14µM*	i	i
CS(=O)(=O)N1CCc2cc(S(=O)(=O)NCc3ccccc3Cl)ccc21	.	.	17%	i	i
Cc1n[nH]c(C)c1N1C(=O)c2cccc3cc(Br)cc(c23)C1=O	i	-2%	-6%	i	i
COCCCNC(=O)Cn1c(=O)n(-c2ccccc2)c(=O)c2c1c1cc(OC)ccc1n2C	.	.	5%	i	i
CC(C)CN(CC(C)C)c1nc(-c2ccc(Cl)cc2)nc2ccccc12	.	-2%	35µM*	i	i
CCc1ccccc1Nc1nn2c(=O)c3ccc(C(=O)NCc4cccs4)cc3nc2s1	.	.	14%	i	i
CCCCOc1ccc(C(=O)NCCS(=O)(=O)N2CCN(c3ccccc3OC)CC2)cc1	.	.	13µM*	?	?
O=C(c1ccccc1)c1ccccn1	i	3%	-1%[0.397 µM]	i	i
CC(C)(Oc1ccc(Cl)cc1)C(=O)NNC(=O)c1ccc(Br)o1	i	2%	14µM*	i	i
CN(c1ccccc1)c1ncccn1	i	1%	12%	i	i

Assay outcomes (PubChem BioAssay)
